An excerpt weighted towards active compounds, which were near 28% of everything screened.
CYP2C19 act = cytochrome P450 2C19 (human) activation; P33261; 96,000 tested, under 10 active; AID 1025; activation factor at 5 µM; recombinant CYP2C19, luciferin-H EGE luminescence; active compounds read high; 0 = fully inhibited enzyme, 1 = untreated enzyme;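 active = activation factor of at least 2 at 5 µM in the primary screen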
CYP2C9 inh = blocks human cytochrome P450 2C9. P11712. 96,000 compounds, 20% hits. CYP2C9 Supersomes, luciferin-H conversion, luminescence. inhibition, % at 5 µM;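 active = blocking of liver enzyme CYP2C9 beyond about 50% at 5 µM, limit read from the data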
CYP2C9 act = increases human cytochrome P450 2C9 activity. activation factor at 5 µM. recombinant CYP2C9, luciferin-H conversion, luminescence; active compounds read high; factor 1 = untreated enzyme, 0 = blocked. 96,000 compounds, 1.4% hits. AID 1024;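 active = activation factor of 2 or more for CYP2C9 at a 5 µM dose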
CD11b adhes enh = CD11b/CD18-fibrinogen binding enhancement. P05107+P11215. K562 CD11b/CD18 adhesion to fibrinogen, ATPlite luminescence. activation, % at 10 µM. 93,000 compounds, 0.07% hits. AID 1499;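 active = 10 µM primary screen giving 50% or more activity, confirmed by 40% or more on retest at that dose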
Target sequence (P05107 whole entry, looked up, other chains not shown): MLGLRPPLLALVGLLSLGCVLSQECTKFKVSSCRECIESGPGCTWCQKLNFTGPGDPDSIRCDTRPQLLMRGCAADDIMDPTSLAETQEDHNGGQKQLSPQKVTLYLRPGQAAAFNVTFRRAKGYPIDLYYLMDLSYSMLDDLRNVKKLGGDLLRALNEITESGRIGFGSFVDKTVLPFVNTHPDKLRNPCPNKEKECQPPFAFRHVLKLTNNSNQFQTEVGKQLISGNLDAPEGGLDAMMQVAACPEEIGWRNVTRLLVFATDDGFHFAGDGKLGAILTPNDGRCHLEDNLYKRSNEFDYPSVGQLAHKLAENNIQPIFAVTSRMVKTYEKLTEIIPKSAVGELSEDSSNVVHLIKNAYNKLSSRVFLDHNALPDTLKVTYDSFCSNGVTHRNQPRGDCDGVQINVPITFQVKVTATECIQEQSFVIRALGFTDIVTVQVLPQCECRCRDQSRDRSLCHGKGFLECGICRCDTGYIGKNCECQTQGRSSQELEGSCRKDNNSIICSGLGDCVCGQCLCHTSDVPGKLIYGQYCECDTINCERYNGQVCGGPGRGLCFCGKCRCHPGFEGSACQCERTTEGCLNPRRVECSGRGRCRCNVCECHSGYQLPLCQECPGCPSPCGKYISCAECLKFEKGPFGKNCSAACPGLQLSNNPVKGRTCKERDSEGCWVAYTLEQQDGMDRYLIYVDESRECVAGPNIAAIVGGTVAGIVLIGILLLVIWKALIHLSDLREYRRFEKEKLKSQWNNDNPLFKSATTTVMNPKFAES
CYP2C19 inhib = blocks human cytochrome P450 2C19; CYP2C19 Supersomes, luciferin-H EGE luminescence, 30 min; inhibition, % at 5 µM; 96,000 compounds, 21% hits; AID 778;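 active = CYP2C19 inhibition above a set limit at 5 µM in the primary screen, cut at about 50% in these data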
Mac1 fbg inh = inhibitors of human CD11b/CD18 binding to fibrinogen. P05107+P11215. K562 CD11b/CD18 adhesion to fibrinogen, ATPlite luminescence; Mn2+ added to activate the integrin. inhibition, % at 10 µM. 93,000 compounds, 0.54% hits. AID 1497;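 active = primary inhibition of 50% or more at 10 µM, then 40% or more on retest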
Each line names hits and unclear results; the compound was inactive in the other large screens.

Cc1ccc(NC(=O)CSc2nnc(-c3ccncc3)n2N)cc1C	CYP2C9 inh 53.3
CCNC(=O)CC1C(=O)N(c2ccccc2)C(=O)N1Cc1ccc(OC)cc1 (stereo not drawn)	none (no result: CD11b adhes enh, Mac1 fbg inh)
CC(NC(=O)CCCN1C(=O)c2ccccc2C1=O)c1ccc2c(c1)CCCC2 (stereo not drawn)	CYP2C9 inh 89.7, CYP2C19 inhib 82.9
O=S(Cc1ccc(Br)cc1)Cc1nnc(SCc2ccc(Cl)cc2)n1-c1ccccc1 (stereo not drawn)	CYP2C9 inh 52 (no result: CD11b adhes enh, Mac1 fbg inh)
COc1ccc2[nH]c(=O)c(CN(Cc3ccco3)Cc3nnnn3Cc3ccccc3)cc2c1	none
Cc1nc2ccc(NC(=O)c3ccc(S(=O)(=O)N4CCOCC4)cc3)cc2s1	none
COc1ccc(Nc2nccc3c2nnn3C)cc1	none
Cc1ccc(C(C(=O)NC2CCCC2)N2CCCC(C)C2)cc1 (stereo not drawn)	none
CC(C)OCCCn1c(=NC(=O)c2ccncc2)c(C#N)cc2c(=O)n3ccccc3nc21	CYP2C9 inh 74, CYP2C19 inhib 80
COc1ccc2nc(-c3ccccc3)[nH]c2c1	CYP2C19 inhib 74
COc1ccccc1C(=O)n1nc(-c2ccccc2)nc1NCc1ccco1	CYP2C9 inh 59, CYP2C19 inhib 61
O=C(Nc1ccccc1)c1sc2cc(C(F)(F)F)cnc2c1-c1cccs1	CYP2C9 inh 74, CYP2C19 inhib 52
O=C(Nc1ccc2c(c1)OCO2)C1CCCN1C(=O)NCc1ccccc1 (stereo not drawn)	CYP2C9 inh 72, CYP2C19 inhib 97
Cc1ccnc(NCn2nnc3ccccc32)c1	none (no result: CD11b adhes enh, Mac1 fbg inh)
Cc1ccc(NC2=C(Cl)C(=O)OC2OC(=O)c2ccco2)cc1 (stereo not drawn)	CYP2C9 inh 91, CYP2C19 inhib 50
Clc1cc(Br)ccc1OCCOCCN1CCOCC1	CYP2C19 inhib 81
Cc1cc(C)n2nc(SCC(=O)Nc3c(C)n(C)n(-c4ccccc4)c3=O)nc2n1	none
O=C(c1ccco1)N1CCN(CC(=O)N2c3ccccc3CCc3ccccc32)CC1	CYP2C9 inh 61.1
COc1ccc(-c2noc(CN(C)S(=O)(=O)c3ccc(Cl)cc3)n2)cc1OC	none
CN(C)c1cccc(C(=O)Nc2cc(C(F)(F)F)ccc2-n2cnc3ccccc32)c1	none (no result: CYP2C19 act, CYP2C9 inh, CYP2C9 act, CYP2C19 inhib)
O=C(Nc1ccncc1)C1c2ccccc2Oc2ccccc21	CYP2C9 inh 98, CYP2C19 inhib 97
Cc1ccccc1-n1c(SCc2c(C)noc2C)nnc1-c1c[nH]c2ccccc12	none
CCOCC(=O)NCc1ccc2c(c1)OCO2	none
Cc1cc(C)c(NC(=O)CSc2nnc(-c3ccncc3)n2Cc2ccco2)c(Cl)c1	CYP2C9 inh 92, CYP2C19 inhib 79
O=C(CSc1nnc(-c2ccc(O)cc2)n1Cc1ccco1)c1cccs1	CYP2C9 inh 78, CYP2C19 inhib 65
CCCCSc1nnc(-c2ccccc2N)c(=O)[nH]1	none
Nc1nnc(SCc2cccnc2)s1	none (no result: Mac1 fbg inh)
CC(=O)c1ccccc1NC(=O)CSc1nnc2ccccn12	none
Nc1nc(Cl)cc(Sc2ccc3ccccc3c2)n1	none (no result: CD11b adhes enh, Mac1 fbg inh)
O=[N+]([O-])c1cc(/C=N\Nc2nccs2)ccc1O	none
CC(C)CC(NC(=O)C1CCC(C)CC1)C(=O)Nc1ccc2c(c1)OCCO2 (stereo not drawn)	CYP2C9 inh 52.2
CNc1nc(C)c(C(=O)OCC(=O)OC)s1	none
CCCOc1ccc(C(CC(=O)O)NC(=O)c2ccc3c(c2)OCO3)cc1 (stereo not drawn)	none
CN(C)CCCCNCCCNC(=O)/C=N\O	none
Cc1cc(N(C)C)nc(SC(C)C)n1	none
O=C(NCc1cccnc1)c1ccc(CS(=O)(=O)Cc2ccc(Cl)cc2)o1	CYP2C9 inh 65.3, CYP2C19 inhib 100.3
O=C(CSc1nc2ccccc2o1)Nc1nncs1	CYP2C9 inh 55.4
CCN(CCNC(=O)CC1Oc2ccccc2NC1=O)c1ccccc1 (stereo not drawn)	CYP2C19 inhib 61.0
COC(=O)c1ccc(NC(=O)CSc2ccccn2)cc1	CYP2C9 inh 54, CYP2C19 inhib 82
Cn1c(CCCCCN)nc2ccccc21	CYP2C9 inh 63
COc1cccc(C2CC(c3ccc(C)cc3)n3ncnc3N2)c1 (stereo not drawn)	CYP2C9 inh 63, CYP2C19 inhib 97
O=C(CCSCCc1ccccn1)Nc1ccc(Br)cn1	none
CCCn1c(=O)c2ccccc2n2c(SCCOc3ccc(Cl)cc3)nnc12	none
CC(=O)c1c(C(C)=O)c(C)n(Cc2ccc(Cl)cc2)c1C	CYP2C19 inhib 86
O=C(Nc1ccc(Cl)cc1)N1CCN(c2ccc3nnc(-c4ccc(F)cc4)n3n2)CC1	CYP2C9 inh 56
C#CCSc1nncn1C(=O)/C=C/c1ccccc1	none (no result: CD11b adhes enh, Mac1 fbg inh)
CCOc1ccccc1C(=O)N1CCN(C(c2ccccc2)c2ccccc2)CC1	none
CN(C)S(=O)(=O)N1CCN(c2cccc(Cl)c2)CC1	none
CCOC(=O)c1sc(NS(=O)(=O)c2ccccc2Cl)nc1C	CYP2C9 inh 96, CYP2C19 inhib 52
Cc1cc(NC(=O)CN2C(=O)C3CC=CCC3C2=O)no1 (stereo not drawn)	none
Cc1ccn2c(C(=O)N/N=C/c3ccc(CNC(=O)C(=O)Nc4ccc(C)c(C)c4)o3)c(C)nc2c1	none (no result: CYP2C19 act, CYP2C9 inh, CYP2C9 act, CYP2C19 inhib)
CCn1c(SCc2cccnc2)nnc1-c1c[nH]c2ccccc12	CYP2C19 inhib 89
COC(=O)C1=C2SC(C)C(=O)N2C(N)=C(C#N)C1c1cc(OC)c(OC)c(OC)c1 (stereo not drawn)	none
CS(=O)(=O)N(CC(=O)Nc1ccc(C(N)=O)cc1)C1CCCCC1	none
O=C(NCCc1ccccc1)c1ccc(-n2cnnn2)cc1	none
COc1cc(C)nc(OCCNC(=O)COc2ccc(Cl)cc2C)n1	CYP2C19 inhib 73
CCOC(=O)C1CCCN(C/C(O)=C(\C#N)c2nc(-c3ccccc3)cs2)C1 (stereo not drawn)	none
O=C(CS(=O)(=O)Cc1ccccc1)Nc1nc2ccccc2s1	CYP2C9 inh 55, CYP2C19 inhib 54
O=C(CS(=O)(=O)c1cccc(Cl)c1)Nc1ccccc1Cl	CYP2C19 inhib 78 (no result: CD11b adhes enh, Mac1 fbg inh)
CCN(CCCNC(=O)CCNC(=O)Cn1cnc2ccccc2c1=O)c1ccccc1	none
COC(=O)c1ccc(OCCOc2ccc(C(=O)OC)cc2)cc1	none
COC(=O)C1=C(C)N(C)C(C)=C(C(=O)OC)C1c1ccc(F)c(Br)c1	CYP2C9 inh 94, CYP2C19 inhib 65 (no result: CD11b adhes enh, Mac1 fbg inh)
